Experimental data: PubChem BioAssay (EPA / NIEHS)
Records with an inconclusive call do not appear. Calls of active or inactive are those of the source. Rule for the calls, unless noted: active = hit-call score of the fitted dose curve at least 0.9, where 1 is the maximum; inactive = score below 0.9.

Key:
[1] = read-out: succinate dehydrogenase complex iron sulfur subunit B (SDHB), SDHB (gene 6390); assay: LTEA_HepaRG_SDHB: Life Technologies and Expression Analysis (LTEA) Assay for succinate dehydrogenase complex iron sulfur subunit B (SDHB) using HepaRG (AID 2283528); details: mRNA level, 48 h; actives raise or lower the signal
Procedure, shortened: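 SDHB transcript level read by TaqMan qRT-PCR, housekeeping-normalised (ACTB, GAPDH, POLR2A), after 48 h chemical treatment of plated HepaRG cells; eight concentrations top 100 uM, half-log steps, 0.5% DMSO, duplicates; fitted both directions against DMSO.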

[2] = read-out: Signal transducer and activator of transcription 3 (Homo sapiens) (UniProt P40763); assay: LTEA_HepaRG_STAT3: Life Technologies and Expression Analysis (LTEA) Assay for Signal transducer and activator of transcription (STAT3) using HepaRG (AID 2283529); details: mRNA level, 48 h; actives raise or lower the signal
Procedure, shortened: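 STAT3 transcript quantified by qRT-PCR against three housekeeping genes (ACTB, GAPDH, POLR2A), fitted both directions relative to DMSO. HepaRG cultures exposed 48 h to eight half-log concentrations, top 100 uM, 0.5% DMSO, serum-free induction medium.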

[3] = read-out: solute carrier (SLCO1B1), SLCO1B1 (gene 10599); assay: LTEA_HepaRG_SLCO1B1: Life Technologies and Expression Analysis (LTEA) Assay for solute carrier (SLCO1B1) using HepaRG (AID 2283530); details: mRNA level, 48 h; actives raise or lower the signal
Procedure, shortened: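 HepaRG, serum-free induction medium, 48 h dosing, 8-pt half-log from 100 uM, 0.5% DMSO vehicle, duplicates. Readout: SLCO1B1 mRNA, qRT-PCR, ACTB/GAPDH/POLR2A normalization; up or down fit vs DMSO.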

[4] = read-out: sulfotransferase 2A1 (SULT2A1), SULT2A1 (gene 6822); assay: LTEA_HepaRG_SULT2A1: Life Technologies and Expression Analysis (LTEA) Assay for sulfotransferase 2A1 (SULT2A1) using HepaRG (AID 2283531); details: mRNA level, 48 h; actives raise or lower the signal
Procedure, shortened: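 Transcript levels of SULT2A1, quantified by qRT-PCR and normalized to three housekeeping genes, serve as the readout. Human HepaRG cultures receive test chemicals for 48 h at up to 100 uM in half-log steps, with 0.5% DMSO vehicle.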

[5] = read-out: Transforming Growth Factor (TGFA), TGFA (gene 7039); assay: LTEA_HepaRG_TGFA: Life Technologies and Expression Analysis (LTEA) Assay for Transforming Growth Factor (TGFA) using HepaRG (AID 2283532); details: mRNA level, 48 h; actives raise or lower the signal
Procedure, shortened: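 TGFA transcript quantified by qRT-PCR (Fluidigm arrays) against three housekeeping genes, after 48 hours chemical treatment of HepaRG cells. Top concentration 100 uM with half-log dilutions, 8 points, duplicates, 0.5% DMSO.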

[6] = read-out: Transforming Growth Factor (TGFB1), TGFB1 (gene 7040); assay: LTEA_HepaRG_TGFB1: Life Technologies and Expression Analysis (LTEA) Assay for Transforming Growth Factor (TGFB1) Transporter using HepaRG (AID 2283533); details: mRNA level, 48 h; actives raise or lower the signal
Procedure, shortened: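 HepaRG, 48 h post-plating, switched to serum-free induction medium; chemicals 100 uM top, half-log, 8 pts, 0.5% DMSO, dup; 48 h exposure; RNA → Fluidigm TaqMan qRT-PCR; norm ACTB/GAPDH/POLR2A; bidirectional fit vs DMSO.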

TIMP1, TIMP1 (gene 7076) = assay: LTEA_HepaRG_TIMP1: Life Technologies and Expression Analysis (LTEA) Assay for TIMP1 using HepaRG (AID 2283534); details: mRNA level, 48 h; actives raise or lower the signal;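 note: TaqMan qRT-PCR signal normalized to ACTB GAPDH and POLR2A housekeeping genes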
Procedure, shortened: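 Readout is TIMP1 mRNA level measured by qRT-PCR and normalized to three housekeeping genes. Human HepaRG cells were treated for 48 h in duplicate at eight concentrations up to 100 uM (0.5% DMSO); gain or loss fitted against DMSO.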

[7] = read-out: Tumor necrosis factor receptor 1 (TNFRSF1A), TNFRSF1A (gene 7132); assay: LTEA_HepaRG_TNFRSF1A: Life Technologies and Expression Analysis (LTEA) Assay for Tumor necrosis factor receptor 1 (TNFRSF1A) using HepaRG (AID 2283535); details: mRNA level, 48 h; actives raise or lower the signal
Procedure, shortened: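 Read-out is TNFRSF1A transcript level by TaqMan qRT-PCR, normalized to three housekeeping genes, scored as gain or loss of signal versus 0.5% DMSO. Human HepaRG cells received test chemicals for 48 h at up to 100 uM (half-log series).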

[8] = read-out: Thyroid Hormone Responsive (THRSP), THRSP (gene 7069); assay: LTEA_HepaRG_THRSP: Life Technologies and Expression Analysis (LTEA) Assay for Thyroid Hormone Responsive (THRSP) using HepaRG (AID 2283536); details: mRNA level, 48 h; actives raise or lower the signal
Procedure, shortened: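 THRSP transcript quantified by Fluidigm qRT-PCR against three housekeeping genes after 48 h chemical exposure of HepaRG cells in serum-free induction medium; eight-point half-log series, top 100 uM, 0.5% DMSO vehicle, duplicate wells.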

[9] = read-out: Cellular tumor antigen p53 (Homo sapiens) (UniProt P04637); assay: LTEA_HepaRG_TP53: Life Technologies and Expression Analysis (LTEA) Assay for Tumor Protein P53 (TP53) using HepaRG (AID 2283537); details: mRNA level, 48 h; actives raise or lower the signal
Procedure, shortened: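 TP53 transcript measured by qRT-PCR, normalized to three housekeeping genes, after 48 h treatment of human HepaRG cultures with chemicals from 100 uM downward in half-log steps (0.5% DMSO vehicle, serum-free induction medium). Up- or down-regulation fitted against DMSO.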

[10] = LTEA_HepaRG_LDH_cytotoxicity: Cytotoxicity Assessment in the Life Technologies and Expression Analysis (LTEA) Assay (AID 2283563; active = hit-call score of the fitted dose curve at least 0.9, where 1 is the maximum)
Procedure, shortened: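 Cells were thawed and plated for 48 h. Medium was then replaced with serum-free induction medium. Chemicals (8 half-log points, maximum 100 uM, 0.5% DMSO) were added in duplicate for 48 h, after which spent medium was assayed for LDH.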

[11] = ATG_XTT_Cytotoxicity: Cytotoxicity Assessment in the Attagene TRANS-FACTORIAL HepG2 Assay (AID 2283584; active = hit-call score of the fitted dose curve at least 0.9, where 1 is the maximum)
Procedure, shortened: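 Cells: human HepG2, transiently transfected with MRTU reporter constructs. Exposure 24 h. Readout: XTT, cell number. Baseline/neg ctrl DMSO; loss-of-signal scored.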

[12] = biological target: Cellular tumor antigen p53 (Homo sapiens) (UniProt P04637); assay: TOX21_p53_BLA_p2_ratio: Tox21 HCT-116 p53 Agonism Beta-lactamase Assay, Ratio, Phase 2 (AID 2283592; active = hit-call score of the fitted dose curve at least 0.9, where 1 is the maximum)
Chain of Cellular tumor antigen p53 (Homo sapiens) (P04637 whole entry, looked up): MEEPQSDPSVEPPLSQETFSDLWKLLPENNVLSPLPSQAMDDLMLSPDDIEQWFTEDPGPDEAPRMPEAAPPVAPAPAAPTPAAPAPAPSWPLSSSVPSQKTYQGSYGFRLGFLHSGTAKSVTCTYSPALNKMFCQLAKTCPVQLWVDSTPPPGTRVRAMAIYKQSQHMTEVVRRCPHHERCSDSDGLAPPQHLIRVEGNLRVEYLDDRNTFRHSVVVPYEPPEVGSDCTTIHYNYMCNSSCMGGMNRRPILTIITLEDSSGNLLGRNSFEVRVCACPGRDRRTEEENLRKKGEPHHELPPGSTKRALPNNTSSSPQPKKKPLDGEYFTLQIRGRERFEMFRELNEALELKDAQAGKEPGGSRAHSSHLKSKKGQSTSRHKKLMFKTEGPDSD
Procedure, shortened: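 Plated HCT116 p53-bla cells (4000/well) received compound after 5 h, then 16 h at 37C/5% CO2. CCF4-AM added, 2 h RT. Ratio of 460 to 530 nm emission taken as the p53 reporter signal.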

[13] = biological target: Cellular tumor antigen p53 (Homo sapiens) (UniProt P04637); assay: TOX21_p53_BLA_p3_ratio: Tox21 HCT-116 p53 Agonism Beta-lactamase Assay, Ratio, Phase 3 (AID 2283596; active = hit-call score of the fitted dose curve at least 0.9, where 1 is the maximum)
Procedure, shortened: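 Cells were seeded at 4000/well, rested 5 h at 37C, then dosed with DMSO compound solutions (217-fold dilution) for 16 h. CCF4-AM substrate was loaded for 2 h at room temperature, and the 460/530 nm emission ratio was fitted for gain of signal versus DMSO.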

[14] = read-out: X-box binding protein 1 (XBP1), XBP1 (gene 7494); assay: LTEA_HepaRG_XBP1: Life Technologies and Expression Analysis (LTEA) Assay for X-box binding protein 1 (XBP1) using HepaRG (AID 2283540); details: mRNA level, 48 h; actives raise or lower the signal
Procedure, shortened: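 Transcript levels of XBP1, measured by qRT-PCR and normalised to three housekeeping genes, were fitted bidirectionally relative to 0.5% DMSO controls. Human HepaRG cells received eight-point half-log dilutions from 100 uM for 48 h.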

[15] = TOX21_p53_BLA_p2_viability: Viability Assessment in the Tox21 HCT-116 p53 Agonism Beta-lactamase Assay, Phase 2 (AID 2283591; active = hit-call score of the fitted dose curve at least 0.9, where 1 is the maximum;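 note: compound exposure lasted 16 h at 37 °C; actives lower the ATP signal meaning cytotoxicity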)
Procedure, shortened: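 Cytotoxicity readout: CellTiter-Glo ATP luminescence, 30 min at room temperature, after the beta-lactamase read. Cells were HCT116 exposed 16 h at 37C to compounds pin-transferred at 217-fold dilution from DMSO stocks.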

[16] = TOX21_p53_BLA_p4_viability: Viability Assessment in the Tox21 HCT-116 p53 Agonism Beta-lactamase Assay, Phase 4 (AID 2283597; active = hit-call score of the fitted dose curve at least 0.9, where 1 is the maximum;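 note: hits lower the luminescence signal meaning cytotoxicity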)
Procedure, shortened: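 Readout: ATP luminescence (CellTiter-Glo), measured 30 min after reagent addition at RT. The reagent followed a 2 h CCF4-AM incubation, and the cells had been exposed to compound for 16 h at 37C.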

[17] = read-out: UDP glucuronosyltransferase (UGT1A1), UGT1A1 (gene 54658); assay: LTEA_HepaRG_UGT1A1: Life Technologies and Expression Analysis (LTEA) Assay for UDP glucuronosyltransferase (UGT1A1) using HepaRG (AID 2283538); details: mRNA level, 48 h; actives raise or lower the signal
Procedure, shortened: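 UGT1A1 transcript level, measured by qRT-PCR with three housekeeping genes for normalization, after 48 h treatment of human HepaRG cells (0.5% DMSO, duplicates, up to 100 uM, half-log steps, 8 points). Curves fit both directions against DMSO baseline.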

[18] = TOX21_p53_BLA_p3_viability: Viability Assessment in the Tox21 HCT-116 p53 Agonism Beta-lactamase Assay, Phase 3 (AID 2283593; active = hit-call score of the fitted dose curve at least 0.9, where 1 is the maximum;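 note: cells exposed to compound for 16 h before reading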)
Procedure, shortened: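 Cellular ATP was quantified by CellTiter-Glo luminescence, read after 30 min at room temperature. Beforehand, HCT116 cells (4000/well) received compound 5 h post-seeding, 217-fold diluted from DMSO, then incubated 16 h at 37C.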

Measured: AC50

Chain of Signal transducer and activator of transcription 3 (Homo sapiens) (P40763 whole entry, looked up): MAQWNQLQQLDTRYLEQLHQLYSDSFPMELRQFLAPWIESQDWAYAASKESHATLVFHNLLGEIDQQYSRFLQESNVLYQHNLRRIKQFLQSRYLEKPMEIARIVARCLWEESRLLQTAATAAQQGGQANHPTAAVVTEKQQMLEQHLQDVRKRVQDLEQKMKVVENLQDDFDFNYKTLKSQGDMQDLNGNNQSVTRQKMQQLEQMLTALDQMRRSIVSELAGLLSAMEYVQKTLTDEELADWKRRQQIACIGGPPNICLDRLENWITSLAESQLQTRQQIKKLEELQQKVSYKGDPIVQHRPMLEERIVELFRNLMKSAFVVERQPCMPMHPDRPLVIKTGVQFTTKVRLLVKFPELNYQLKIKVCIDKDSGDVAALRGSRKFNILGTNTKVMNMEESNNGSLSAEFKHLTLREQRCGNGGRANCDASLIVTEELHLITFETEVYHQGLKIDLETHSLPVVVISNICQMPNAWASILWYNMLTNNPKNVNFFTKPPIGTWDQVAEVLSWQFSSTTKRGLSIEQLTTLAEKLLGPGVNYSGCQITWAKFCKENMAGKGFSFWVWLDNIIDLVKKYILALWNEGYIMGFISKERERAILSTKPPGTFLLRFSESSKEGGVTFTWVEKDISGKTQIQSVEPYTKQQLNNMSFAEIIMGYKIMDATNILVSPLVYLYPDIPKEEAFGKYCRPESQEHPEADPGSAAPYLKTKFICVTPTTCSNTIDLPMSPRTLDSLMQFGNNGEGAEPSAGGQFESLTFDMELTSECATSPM

CCCCCCC(=O)OCC
not listed: [14] | [15] | [16] | [17] | [18]
inactive: all other assays above

CC(=O)OC/C=C(\C)CCC=C(C)C
not listed: [17] | [18]
inactive: all other assays above

O=C(OCCCCCOC(=O)c1ccccc1)c1ccccc1
active: [2] 7250 nM | [3] 1290 nM | [5] 1280 nM | [6] 3000 nM | [7] 1990 nM | [9] 1310 nM | [17] 1070 nM
not listed: [1] | [14] | [15]
inactive: all other assays above

CC(=O)Oc1ccccc1C(=O)O
not listed: [8] | [11]
inactive: all other assays above

CC(=O)OCCOCCOCCOC(C)=O
not listed: [14] | [17]
inactive: all other assays above

Cc1cccc(Nc2cc(Cl)nc(SCC(=O)O)n2)c1C
not listed: [11] | [14] | [15] | [17] | [18]
inactive: all other assays above

Cc1nc(C)nc(N2C[C@@H](C)N(c3ccnc([C@@H](C)O)n3)[C@@H](C)C2)n1
not listed: [11] | [13] | [14] | [16] | [17]
inactive: all other assays above
